Screens deposited in PubChem by National Center for Advancing Translational Sciences (NCATS).
Sampled rows, rich in hits. Any-hit rate of the full collection: about 7.3%.
SMN2 splice up – enhancers of SMN2 splice variant expression; 210,000 tested, 2.8% active; HEK293 SMN2-luciferase splicing reporter, luminescence, 30-36 h; Potency, µM (top dose mostly 46.1 µM), without a hit: top-dose activity change, positive = activation, usual class: activators; further: % of control where 0% means no effect; nearly all actives have a fitted effect of over 55% in size
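qHTS luciferase splicing reporter: luminescence rises when SMN2 exon 7 is included in transfected HEK293 cells. Compound exposure lasted 30-36 h at 37C, with 4.5 mM final sodium butyrate as control, followed by a ONE-Glo read.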
Rab9 prom act – Rab9 promoter activation; 320,000 tested, 2.8% active; Potency, µM (doses to about 9.22 µM), without a hit: at the highest dose activation, negative = inhibition, hits mostly activators; Huh7 Rab9 promoter-luciferase reporter, luminescence, 24 h; further: % of control where 0% means no effect; nearly all actives have a fitted effect of over 60% in size
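Luminescence read-out: Huh7 cells stably expressing Rab9-luciferase, treated 24 h with compound at 37 °C, then lysed with luciferase reagent for 10 min at ambient before reading.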
NPC1 prom act – activates the NPC1 promoter. Huh7 NPC1 promoter luciferase reporter, 24 h. Potency, µM (titrated, usually from 9.22 µM), inactives show top-dose activation, actives largely listed as activators. 320,000 tested, 2.4% active. AID 485313; further: % of control where 0% means no effect; nearly all actives have a fitted effect of over 60% in size
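Luminescence read-out of NPC1 promoter-driven luciferase in stably transfected Huh7 cells; compounds delivered in DMSO and left 24 h at 37C, 5% CO2, qHTS titration format.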
FLuc counter – counter-screen for miR-21 project: firefly luciferase inhibitors or activators. AID 588342. purified FLuc, Km substrates, luminescence inhibition. 360,000 tested, 6.9% active. P08659. Potency, µM (series often up to 57.5 µM), for the others: at the top dose activity change, negative = inhibition, actives largely listed as inhibitors;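 further: plate controls were vehicle for no effect and reference inhibitor for full effect; nearly all actives have a fitted effect of over 55% in size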
Target sequence (P08659 whole entry, looked up): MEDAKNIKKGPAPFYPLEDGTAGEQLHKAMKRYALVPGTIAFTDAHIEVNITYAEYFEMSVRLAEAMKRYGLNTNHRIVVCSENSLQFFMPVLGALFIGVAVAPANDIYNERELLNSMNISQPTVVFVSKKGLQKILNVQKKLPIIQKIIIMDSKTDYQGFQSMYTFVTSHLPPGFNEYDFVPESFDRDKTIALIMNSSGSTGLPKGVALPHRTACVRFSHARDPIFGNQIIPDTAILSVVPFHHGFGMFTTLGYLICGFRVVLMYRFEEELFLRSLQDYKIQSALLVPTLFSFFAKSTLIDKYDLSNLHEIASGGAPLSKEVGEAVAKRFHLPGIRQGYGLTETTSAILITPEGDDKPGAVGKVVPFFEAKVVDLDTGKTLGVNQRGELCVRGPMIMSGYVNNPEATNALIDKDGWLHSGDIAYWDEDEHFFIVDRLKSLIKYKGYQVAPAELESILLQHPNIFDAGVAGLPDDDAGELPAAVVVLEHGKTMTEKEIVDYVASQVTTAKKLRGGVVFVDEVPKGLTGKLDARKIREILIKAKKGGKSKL
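Purified P. pyralis luciferase, 10 nM final, with Km-level 10 uM D-luciferin and 10 uM ATP in 50 mM Tris acetate pH 7.5, 10 mM Mg acetate, 0.01% Tween-20, 0.05% BSA; 6-point qHTS titration about 60 µM downward; luminescence read.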
p53 reactivator – mutant p53 re-activation in reporter cells; H1299 p53-A138V BP100-luciferase reporter, luminescence, 24 h; Potency, µM (top dose mostly 92.2 µM), for inactives: at the top dose activity change, positive = activation, usual class: activators; 320,000 tested, 0.063% active; further: % of control where 0% means no effect; nearly all actives have a fitted effect of over 45% in size
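p53-null H1299 cells stably carrying temperature-sensitive p53-A138V and a BP100-luciferase reporter were pinned with compounds (4-point, 1:5 series) and held 24 hrs at 37 deg C. Luminescence was read 10 min after detection reagent.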
ELG1 genotoxic – induces genotoxicity in HEK293T cells with luciferase-tagged ELG1 | HEK293T ELG1-luciferase reporter, luminescence, 16 h | Potency, µM (titrated, usually from 46 µM), for the others: at the highest dose activity change, positive = activation, actives largely listed as activators | 330,000 tested, 1.3% active | AID 504466; further: % of control where 0% means no effect; nearly all actives have a fitted effect of over 60% in size
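Screening used a luciferase reporter fused to human ELG1 in HEK293T cells. Luminescence was read on a CCD plate imager after 16 hr exposure and 30 min ONE-Glo incubation.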
* = called active by the depositor; [ ] = another dose, or the depositor's remark. The call rests on the fitted dose curve; in most records, active means well fitted curve in the direction sought with a large enough effect; inconclusive means small, poorly fitted or top-dose-only effect, or another doubt; inactive means no such curve, though single readings can be large; an effect the other way counts as inactive or inconclusive. Potency means the concentration at half of the fitted maximal effect.

Screening CCN1CCN(/C=N/c2nc3c(s2)CCCC3)CC1 returned SMN2 splice up -4.5%, Rab9 prom act inconclusive, NPC1 prom act inconclusive, FLuc counter 1.35µM*, p53 reactivator -9.2% and ELG1 genotoxic 0.92µM*.
For Cc1cnc(C(=O)Nc2nnc(C3CC3)s2)cn1 the results were SMN2 splice up 21.1%, Rab9 prom act 26.4%, NPC1 prom act 19.6%, FLuc counter -15.7%, p53 reactivator 11.6% and ELG1 genotoxic inconclusive.
Screening CCOc1ccc(NC2=C(OC)C(=O)c3ccccc3C2=O)cc1 returned SMN2 splice up -25.7%, Rab9 prom act 3.1%, NPC1 prom act 15.1%, FLuc counter 16.9µM*, p53 reactivator 19.1% and ELG1 genotoxic 0.2%.
Screening CCc1cccc(C)c1NC(=O)CSc1nc2ccccc2nc1Cc1ccccc1 returned FLuc counter -2.0%.
Screening COc1cccc(NC(=O)Nc2ccccc2C(N)=O)c1 returned SMN2 splice up 21.6%, Rab9 prom act -5.5%, NPC1 prom act -2.1%, FLuc counter 21.3µM*, p53 reactivator -0.8% and ELG1 genotoxic 0.1%.
COc1ccc(-n2c(-c3ccc(C)cc3)cc3c2CC(C)(C)CC3=O)c(OC)c1 was read as SMN2 splice up -20.0% and FLuc counter 2.3%.
Cc1ccc(/C=N/NC(=O)c2cc(C3CC3)nc3ccccc23)o1 was read as SMN2 splice up -21.0%, Rab9 prom act -23.6%, NPC1 prom act -17.0%, FLuc counter -1.4%, p53 reactivator 10.3% and ELG1 genotoxic 7.0%.
Screening O=C(CCCc1ccccc1)NC12CC3CC(CC(C3)C1)C2 returned Rab9 prom act 2.24µM*, NPC1 prom act 3.16µM*, FLuc counter 9.53µM* and ELG1 genotoxic inconclusive.
CC(C)(C)c1ccc(C(=O)OC/C(O)=C(\C#N)c2nc3ccccc3s2)cc1 was read as SMN2 splice up 4.0%, Rab9 prom act -4.4%, NPC1 prom act -1.0%, FLuc counter -7.3%, p53 reactivator 13.1% and ELG1 genotoxic -2.1%.
For CC(=O)c1sc(NC(=O)c2cccs2)nc1C the results were Rab9 prom act inconclusive, NPC1 prom act 28.5%, FLuc counter 9.53µM*, p53 reactivator 6.4% and ELG1 genotoxic 13.9%.
CCOC(=O)c1c(C)oc2nc(C)nc(NCC3CCN(Cc4ccccc4C)CC3)c12 was read as FLuc counter -0.2%.
Screening Cc1cccc(-c2noc(CCc3ccccc3)n2)c1 returned SMN2 splice up 23.9%, Rab9 prom act 2.82µM*, NPC1 prom act inconclusive, FLuc counter 12µM*, p53 reactivator inconclusive and ELG1 genotoxic inconclusive.
`CC(=O)c1cccc(Nc2ccc(-c3ccccc3F)nn2)c1` gave SMN2 splice up 11.2µM*, Rab9 prom act 2.24µM*, NPC1 prom act 2.82µM*, FLuc counter 5.36µM*, p53 reactivator 10.3% and ELG1 genotoxic 12.7%.
For CSc1ccc(/C=N/NC(=O)c2ccccc2Cl)cc1 the results were SMN2 splice up 29.7%, Rab9 prom act inconclusive, NPC1 prom act 11.0%, FLuc counter 15.1µM*, p53 reactivator 0.3% and ELG1 genotoxic inconclusive.
Screening COc1cc(/C=C/C(=O)c2ccc3c(c2)OCO3)cc(Cl)c1O returned Rab9 prom act 1.3%, NPC1 prom act -4.3%, FLuc counter 8.49µM*, p53 reactivator 14.4% and ELG1 genotoxic -2.3%.
`Cc1ccc(Nc2nnc(-c3ccc(C)c(S(=O)(=O)N4CCN(C)CC4)c3)c3ccccc23)cc1` gave SMN2 splice up -5.4% and FLuc counter inconclusive.
Screening CCOC(=O)c1c(O)[nH]c(=O)c(CC)c1C returned SMN2 splice up -10.2%[9.22 µM].
Screening CC(C)Sc1nc2sc3c(c2c(=O)n1Cc1ccccc1)CCCC3 returned SMN2 splice up 1.4% and FLuc counter -5.5%.
Cc1sc(NC(=O)c2ccc(=O)n(C)n2)nc1-c1ccccc1 was read as SMN2 splice up 10.8%, Rab9 prom act 12.0%, NPC1 prom act 0.6%, FLuc counter 13.5µM*, p53 reactivator 6.8% and ELG1 genotoxic -0.1%.
Screening CN(C)c1ccc(-c2nc3cnccn3c2Nc2ccc3c(c2)OCCO3)cc1 returned Rab9 prom act inconclusive, NPC1 prom act inconclusive, FLuc counter 10.7µM*, p53 reactivator 6.3% and ELG1 genotoxic 17.6%.
For CCOC(=O)c1c(NC(=O)c2ccco2)sc2c1CCCCC2 the results were SMN2 splice up 26.2%, Rab9 prom act -6.9%, NPC1 prom act 9.1%, FLuc counter 16.9µM*, p53 reactivator -2.5% and ELG1 genotoxic -1.0%.
Screening COc1ccc2nc(N3CCOCC3)cc(C)c2c1 returned SMN2 splice up 11.2µM*, Rab9 prom act 2.82µM*, NPC1 prom act inconclusive, FLuc counter 5.36µM*, p53 reactivator 29.9% and ELG1 genotoxic 8.2µM*.
`COc1ccc(CCCc2nnc(SCC(=O)Nc3cccc(F)c3C)o2)cc1` gave SMN2 splice up 1.1% and FLuc counter inconclusive.
Screening CC(=O)Nc1ccc(S(=O)(=O)Nc2nc3ccccc3s2)cc1 returned SMN2 splice up 20.9%, Rab9 prom act -0.1%, NPC1 prom act -1.0%, FLuc counter 4.9%, p53 reactivator -6.2% and ELG1 genotoxic -0.1%.
CCN(CC)S(=O)(=O)c1cccc(C(=O)N/N=C/c2c(C)nn(-c3ccccc3)c2Cl)c1 was read as SMN2 splice up -20.1%, Rab9 prom act -1.3%, NPC1 prom act 2.7%, FLuc counter 2.9%, p53 reactivator -5.7% and ELG1 genotoxic 8.3%.
For COc1ccc(C(=O)NCC(c2ccc(N(C)C)cc2)N2CCc3ccccc32)cc1 (stereo unspecified) the results were FLuc counter -1.6%.
`Cc1ccc(NC(=O)c2snc3c(=O)[nH]cnc23)cc1C` gave SMN2 splice up -10.4%, Rab9 prom act -4.5%, NPC1 prom act 0.0%, FLuc counter -17.8%, p53 reactivator 5.7% and ELG1 genotoxic 5.4%.
Screening O=C(Nc1ccc2c(c1)OCCO2)c1cccc(S(=O)(=O)N2CCCCC2)c1 returned SMN2 splice up -10.1%, Rab9 prom act -5.9%, NPC1 prom act -2.0%, FLuc counter inconclusive, p53 reactivator 4.7% and ELG1 genotoxic 9.4%.
Screening CC(=O)c1sc(NC(=O)c2cccc(N3C(=O)CCC3=O)c2)nc1-c1ccccc1 returned Rab9 prom act -1.5%, NPC1 prom act -1.6%, FLuc counter inconclusive, p53 reactivator -3.5% and ELG1 genotoxic 2.2%.
